Compounds with a hit are over-represented: about 6.5% of the library has one in this group of screens.
HT1080 IDH1KD tx: kills HT-1080 cells with IDH1 knockdown | HT-1080 IDH1 knockdown viability, ATP luminescence, 48 h | Potency, µM (doses to about 46.1 µM), for inactives: at the top dose activity, negative = toxicity, most hits filed as cytotoxic | 360,000 compounds, 2% hits | AID 686971;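 also: potency is read from the fitted curve at half-maximal effect; 0% = DMSO wells and -100% = cell-free medium wells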
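Using the IDH1-knockdown HT-1080 line run in the same batch and compound series as the NT line, viability after 48 h at 37 °C was determined by CellTiter-Glo luminescence and expressed as % activity.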
TGFb inhibitor: TGF-b pathway inhibition; HepG2 CAGA-GFP TGF-b/SMAD3 reporter, GFP fluorescence, 18 h; TGF-beta stimulated, 500 pg/mL final; Potency, µM (top dose mostly 46.1 µM), for inactives: at the highest dose activity, negative = inhibition, most hits filed as inhibitors; 410,000 compounds, 1.2% hits; AID 588855; also: potency is read from the fitted curve at half-maximal effect; % is scaled to controls: 0 for no effect and ±100 for the full control effect; nearly all actives have a fitted effect of over 65% in size
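HEPG2 CAGA-GFP cells (1000/well, DMEM with 1% FBS) were pre-incubated 2 h at 37 degrees C, given compound by pin tool, then stimulated with TGF-beta at 500 pg/mL final for 18 h before per-cell GFP fluorescence imaging.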
HT1080NT lethal: kills 2HG-producing HT-1080-NT fibrosarcoma cells; Potency, µM (top dose mostly 46.1 µM), inactives show at the highest dose activity, negative = less viability, usual class: cytotoxic; AID 686970; 360,000 compounds, 1.6% hits; HT-1080-NT fibrosarcoma viability, CellTiter-Glo ATP luminescence, 48 h;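 also: NT is the 2HG producing partner of a matched IDH1 knockdown line; potency is read from the fitted curve at half-maximal effect; 0% = DMSO-treated cells and -100% = media-only wells without cells; nearly all actives have a fitted effect of over 55% in size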
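Compounds were tested in concentration-response format on HT-1080-NT cells for 48 hours at 37 degrees C. Cell viability came from CellTiter-Glo luminescence; curves were classified by r2, response magnitude and activity.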
HepG2 viability: counter-screen for TGF-b inhibitors: cytotoxicity in HepG2 cells | HepG2 CAGA-GFP viability, ATP luminescence, 18 h | Potency, µM (series often up to 46.1 µM), without a hit: top-dose activity change, negative = cytotoxicity, actives largely listed as cytotoxic | AID 588856 | 410,000 compounds, 0.76% hits; also: potency is read from the fitted curve at half-maximal effect
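HepG2 CAGA-GFP cells (1000/well, DMEM with 1% FBS) received compound, then TGF-beta at 500 pg/mL final, and were incubated 18 hours at 37 degrees C. Viability was read by CellTiter-Glo luminescence. Media-only wells were set as complete cell-killing and DMSO as no toxicity.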
Giardia killer: Giardia lamblia killing; activity change, % at 7.66 µM, hits read low; Giardia lamblia trophozoite viability; 340,000 compounds, 0.15% hits; in the data active = activity change below about -80%; inconclusive = between about -30% and that limit;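 also: parasites exposed to compound for two days anaerobically before the ATP read; % is scaled to controls: 0 for no effect and ±100 for the full control effect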
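Giardia lamblia trophozoites (100 cells/well) were incubated with compounds for 48 h at 37 deg C under anaerobic conditions. Viability was read as ATP content by one-step luminescence after 15-30 min at room temperature.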
IL1B secr inh: inflammasome signaling inhibition, IL-1 beta readout; THP-1 LPS/ATP IL-1B secretion, AlphaLISA, 16 h; hits give low values; activity change, % at 57.5 µM; 360,000 compounds, 4.7% hits; AID 743279; in the data active = activity change below about -50%; inconclusive = mostly about -30% to -49%; also: % is scaled to controls: 0 for no effect and ±100 for the full control effect
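THP-1 cells pretreated 1 hr with compounds (up to 57.5 uM final), then stimulated with LPS (250 ng/mL final) plus ATP (1.25 mM final); secreted IL-1B measured by AlphaLISA after 16 hr, decreased signal indicating inhibition.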
* hit, by the source's call; ? = inconclusive; . = not tested or not shown. Unless noted, calls follow the shape of the dose curve; as a rule, active = well fitted curve in the direction sought with a large enough effect; inconclusive = small, poorly fitted or top-dose-only effect, or another doubt; inactive = no such curve, though single readings can be large; an effect the other way counts as inactive or inconclusive.

SMILES | HT1080 IDH1KD tx | TGFb inhibitor | HT1080NT lethal | HepG2 viability | Giardia killer | IL1B secr inh
Cc1c(OCC(=O)NC2CC(C)(C)NC(C)(C)C2)ccc2c1oc(=O)c1ccccc12 | 3% | 10% | 16% | -11% | 5 | ?
CC(C)(C)N1CC(COc2ccccc2)OC1=O (stereo unspecified) | 3% | 1% | -5% | 25% | 16 | 0
Cn1cccc1/C=N/NC(=O)c1cccnc1 | 19% | -2% | -4% | 3% | 15 | 17
CCOc1ccc(-n2c(C)cc(/C=C3/C(=N)N4C(=NC3=O)SN=C4S(C)(=O)=O)c2C)cc1 | 0% | -10% | -20% | 6% | 9 | -1
COc1cc(OC)c(-c2cc(C(=O)NCc3ccc(F)cc3)c3c(-c4ccccc4)[nH]nc3n2)cc1OC | . | ? | . | 11µM* | . | .
COc1ccc(-c2csc(NC(=O)c3ccccc3C(=O)O)n2)cc1 | 0% | 0% | 5% | -2% | -12 | -7
CNC(=S)/N=C(/Nc1ccccc1)c1ccccc1 | 6% | 1% | 6% | 3% | -7 | -69*
O=C(Nc1ccc(N2CCCC2)c(Cl)c1)c1ccco1 | -17% | 11% | 0% | -34% | ? | ?
C[C@]12c3[nH]c4ccccc4c3CCN1C(=O)C(CC(=O)NCC13CC4CC(CC(C4)C1)C3)C[C@@H]2C(=O)N1CCCCC1 (stereo partly specified) | ? | ? | ? | -45% | -8 | -64*
Cc1cc(Cl)c(OCCOCCN2CCCCC2)c(Br)c1 | 8% | 1% | 11% | 2% | 6 | -16
NS(=O)(=O)c1ccc(NC(=O)COC(=O)Cc2ccc(Cl)cc2)cc1 | 1% | -5% | 3% | -2% | -29 | 36
CC1=CC(=O)C(C(C)C)=C/C1=N/OS(=O)(=O)c1ccccc1 | 5.8µM* | 5µM* | 8.2µM* | -99% | -9 | -101*
CCCC[n+]1c(C)sc2ccc(C)cc21 | 8% | -1% | -5% | 10% | 3 | 8
Cc1ccc(CCNC(=O)c2ccc(NC3=NC4CS(=O)(=O)CC4S3)cc2)cc1 (stereo unspecified) | 24% | -1% | 15% | 4% | -11 | 7
O=C(CN1CCC(C(O)(c2ccccc2)c2ccccc2)CC1)Nc1cc(Cl)ccc1Cl | -16% | -5% | -9% | -8% | 13 | -67*
Cc1cccc(NC(=O)CSCC(=O)Nc2cc(Cl)ccc2N2CCN(C)CC2)c1 | 15µM* | ? | 15µM* | -24% | -11 | -79*
COc1cccc(O)c1CN1CCCC(C(=O)c2cccc(C(F)(F)F)c2)C1 (stereo unspecified) | ? | 16µM* | -14% | -52% | -21 | -22
O=C(NC1CCCCCC1)c1c(F)c(F)c(F)c(F)c1F | 7% | -3% | 5% | -24% | -2 | -91*
CCCSc1nc2c([nH]1)c(=O)n(C)c(=S)n2C | 12% | -17% | 12% | 8% | 3 | 2
Cc1cc(C)c2[nH]c(=O)c(CN(CC3CCCO3)S(=O)(=O)c3ccc4c(c3)OCCO4)cc2c1 (stereo unspecified) | 5% | 2% | 20% | -1% | 2 | ?
Cc1ccc(NC(=O)CN(C)C(=O)c2ccc(Cl)c([N+](=O)[O-])c2)cc1 | 15% | -12% | 17% | -6% | 1 | -85*
O=C(CSc1nnc(-c2ccccc2Cl)o1)Oc1ccc(Br)cc1 | 4% | -2% | 8% | -5% | -10 | 15
Nc1nc2c(nnn2C2CC(O)C(CO)O2)c(=O)[nH]1 (stereo unspecified) | 5.2µM* | ? | ? | -25% | . | 26
CCc1cccc(C)c1NC(=O)Cn1c(=O)cc(C)c2c(C)nn(-c3cccc(F)c3)c21 | . | -3% | . | -20% | . | .
CCCCCCCCN1C(=O)[C@H](CC(=O)N2CCN(C(=O)C3CC3)CC2)C[C@@]2(C(=O)OCC)CCCC=C12 | ? | . | ? | . | . | -66*
Cc1ccc(Cc2c(C)nc3nc(SCC(=O)NCc4ccco4)nn3c2C)cc1 | 2.6µM* | -11% | ? | -1% | 13 | 46
CCOC(=O)c1c(NC(=O)COC(=O)c2ccccc2NC)sc(C(=O)N(C)C)c1C | ? | ? | -28% | -8% | -5 | -79*

Screening results deposited in PubChem by National Center for Advancing Translational Sciences (NCATS).
